Assay results taken from PubChem BioAssay (NCATS).
Results filed as inconclusive are left out. Where a call stands in place of a potency, no number is given. Active and inactive are the calls of the source. The call rests on the fitted dose curve; in most records, active means well fitted curve in the direction sought with a large enough effect; inconclusive means small, poorly fitted or top-dose-only effect, or another doubt; inactive means no such curve, though single readings can be large; an effect the other way counts as inactive or inconclusive. Where a SMILES comes first, the peptide text is derived from it. [ ]: non-standard residue; d: D form. 2Abz = Nc1ccccc1C(=O)O

Key:
[1] = Primary qHTS for inhibitors of nuclear receptor binding SET domain protein 2 (NSD2) in an isogenic RCH-ACV NSD2 p.E1099K mutant (9B) (AID 1645876)
[2] = Primary qHTS for inhibitors of nuclear receptor binding SET domain protein 2 (NSD2) in an RCH-ACV wild type WT cells (2C) (AID 1645877)
Further: nearly all actives have a fitted effect of over 70% in size.
Potency means the concentration at half of the fitted maximal effect.

Compound	Potency [1]	Potency [2]	outcome [1]	outcome [2]
CC(=O)O[C@@H]1C[C@@]23C[C@@]24CC[C@H](OC2OC[C@@H](O)[C@H](O)[C@H]2O)C(C)(C)[C@@H]4CC[C@H]3[C@]2(C)CC3OC4(C[C@@H](C)C3[C@@]12C)OCC1(C)OC14 (some centres undefined)	inactive	inactive		
C[C@@]12C[C@]3(O)O[C@H](O1)[C@]1(COC(=O)c4ccccc4)[C@H]3C[C@@]12O[C@@H]1O[C@H](COC(=O)c2ccccc2)[C@@H](O)[C@H](O)[C@H]1O	inactive	inactive		
CC(c1c[nH]c2ccccc12)C(O)C(=O)O (centres undefined)	inactive	inactive		
COc1cc2c(cc1OC)CN(C(=O)[C@@H](NCc1ccncc1)C(C)(C)C)CC2	inactive	inactive		
C=CCc1ccc(O[C@@H]2O[C@H](CO[C@@H]3O[C@H](CO)[C@@H](O)[C@H](O)[C@H]3O)[C@@H](O)[C@H](O)[C@H]2O)c(O)c1	inactive	inactive		
CC1=CC(=O)OC(C)(CC(C)(O)C(=O)O)C1 (centres undefined)	inactive	inactive		
CC(=O)OC1C=C(C(=O)O)C2(CO)CCC(C)C(C)(CCc3ccoc3)C2C1 (centres undefined)	inactive	inactive		
COc1cc(/C=C/C(=O)OC[C@H]2O[C@H](O[C@]3(CO)O[C@H](CO)[C@@H](O)[C@@H]3O)[C@H](O)[C@@H](O)[C@@H]2O)cc(OC)c1O	inactive	inactive		
COC(=O)C1(Cc2ccc(O)cc2)OC(=O)C(OC)=C1c1ccc(O)cc1 (centres undefined)	inactive	inactive		
COc1cc2c(cc1O)CCN[C@]21CS[C@@H]2c3c(OC(C)=O)c(C)c4c(c3[C@H](COC1=O)N1[C@@H]2[C@H]2c3c(cc(C)c(OC)c3O)C[C@@H]([C@@H]1O)N2C)OCO4	1.7 nM (active)	1.4 nM (active)		
COc1ccccc1CC(C(=O)O)N(C)C(=O)c1ccccc1 (centres undefined)	inactive	inactive		
C=C1CC2[C@]3(C)C(=C(O)C(=O)[C@@]2(C)[C@]2(C(=O)OC)C(=O)C(C)OC(=O)[C@@]12C)C(C)(C)C(=O)CC3O (some centres undefined)	inactive	inactive		
N[C@H]1C[C@H]1c1ccc(-c2cccc(O)c2)cc1	inactive	inactive		
CC1=CC(=O)CC(C)(CO[C@@H]2O[C@H](CO)[C@@H](O)[C@H](O)[C@H]2O)C1(O)/C=C/C(C)=C/C(=O)O (some centres undefined)	inactive	inactive		
COc1cc(COC2OC(CO)C(O)C(O)C2O)cc(OC)c1O (centres undefined)	inactive	inactive		
COC(=O)C1=CO[C@@H](O[C@@H]2O[C@H](CO)[C@@H](O)[C@H](O)[C@H]2O)[C@@H]2[C@@H](C(=O)OC)[C@@H](O)C(O)[C@H]12 (some centres undefined)	inactive	inactive		
CCC(C)C1NC(=O)C2CCCN2C(=O)C(C(C)C)NC(=O)c2ccccc2NC(=O)C(Cc2ccc(O)cc2)NC(=O)C(C)NC(=O)C(C(C)O)NC1=O (centres undefined) (cyclo([2Abz]VPITAY); configuration not given here)	inactive	inactive		
C=C[C@H]1[C@H](O[C@@H]2O[C@H](CO[C@@H]3OC[C@](O)(CO)[C@H]3O)[C@@H](O)[C@H](O)[C@H]2O)OC=C2C(=O)OCC[C@H]21	inactive	inactive		
COc1cc(C(C)=O)ccc1O[C@@H]1O[C@H](CO[C@@H]2O[C@@H](C)[C@H](O)[C@@H](O)[C@H]2O)[C@@H](O)[C@H](O)[C@H]1O	inactive	inactive		
COC(=O)CC1(O)C(=O)Nc2ccccc21 (centres undefined)	inactive	inactive		
C=C1CC[C@H]2[C@@](C)(CCC(O)[C@@]2(C)CO)[C@@H]1C/C=C(/C(=O)O)C(O)CO (some centres undefined)	inactive	inactive		
CC(=O)c1c(O)cc2cccc3c2c1CC(C)(O)O3 (centres undefined)	inactive	inactive		
CC(=O)OC1C(O)C(C)=C(CCC(C)CC(=O)O)C2(C)CCCC(C)(C)C12 (centres undefined)	inactive	inactive		
CC(C)C(C#N)O[C@@H]1O[C@H](CO[C@@H]2OC[C@](O)(CO)[C@H]2O)[C@@H](O)[C@H](O)[C@H]1O (some centres undefined)	inactive	inactive		
CC(C)(O)c1ccc2c(c1)C(O)CC1C(C)(C(=O)O)CCCC21C (centres undefined)	inactive	inactive		
CC1CCC23COC(=O)C2=CC(O)CC3C1(C)CCC1=CC(=O)OC1O (centres undefined)	inactive	inactive		
C=C(C)[C@@H](C)[C@H]1O[C@]23C[C@]4(CO2)C(CCC2[C@@]5(C)CC[C@H](O[C@@H]6OC[C@H](O)[C@H](O[C@@H]7O[C@H](CO)[C@@H](O)[C@H](O)[C@H]7O)[C@H]6O[C@@H]6O[C@@H](CO)[C@H](O)[C@H]6O)C(C)(C)C5CC[C@]24C)C3[C@@](C)(O)[C@@H]1OC(C)=O (some centres undefined)			inactive [at 9.23 µM]	inactive [at 9.23 µM]
